Assay results from the supplement of paper PMC11732987, “Enantioselective OTUD7B fragment discovery through chemoproteomics screening and high-throughput optimisation” (Communications Chemistry, 2025).

Tests used:
Experiment in all cases: log2 ratio of Biotin-Ahx-Ub-VS probe labelling (fragment/DMSO); higher = less target engagement (more negative = stronger competition), active = hit call of the paper (q ≤ 0.05, log2 ratio ≤ -1)
Details in all cases: compound concentration: 200 uM; treatment time: 3 h
USP42 = target: T1, USP42 (UniProt Q9H9J4)
T1 sequence (whole entry): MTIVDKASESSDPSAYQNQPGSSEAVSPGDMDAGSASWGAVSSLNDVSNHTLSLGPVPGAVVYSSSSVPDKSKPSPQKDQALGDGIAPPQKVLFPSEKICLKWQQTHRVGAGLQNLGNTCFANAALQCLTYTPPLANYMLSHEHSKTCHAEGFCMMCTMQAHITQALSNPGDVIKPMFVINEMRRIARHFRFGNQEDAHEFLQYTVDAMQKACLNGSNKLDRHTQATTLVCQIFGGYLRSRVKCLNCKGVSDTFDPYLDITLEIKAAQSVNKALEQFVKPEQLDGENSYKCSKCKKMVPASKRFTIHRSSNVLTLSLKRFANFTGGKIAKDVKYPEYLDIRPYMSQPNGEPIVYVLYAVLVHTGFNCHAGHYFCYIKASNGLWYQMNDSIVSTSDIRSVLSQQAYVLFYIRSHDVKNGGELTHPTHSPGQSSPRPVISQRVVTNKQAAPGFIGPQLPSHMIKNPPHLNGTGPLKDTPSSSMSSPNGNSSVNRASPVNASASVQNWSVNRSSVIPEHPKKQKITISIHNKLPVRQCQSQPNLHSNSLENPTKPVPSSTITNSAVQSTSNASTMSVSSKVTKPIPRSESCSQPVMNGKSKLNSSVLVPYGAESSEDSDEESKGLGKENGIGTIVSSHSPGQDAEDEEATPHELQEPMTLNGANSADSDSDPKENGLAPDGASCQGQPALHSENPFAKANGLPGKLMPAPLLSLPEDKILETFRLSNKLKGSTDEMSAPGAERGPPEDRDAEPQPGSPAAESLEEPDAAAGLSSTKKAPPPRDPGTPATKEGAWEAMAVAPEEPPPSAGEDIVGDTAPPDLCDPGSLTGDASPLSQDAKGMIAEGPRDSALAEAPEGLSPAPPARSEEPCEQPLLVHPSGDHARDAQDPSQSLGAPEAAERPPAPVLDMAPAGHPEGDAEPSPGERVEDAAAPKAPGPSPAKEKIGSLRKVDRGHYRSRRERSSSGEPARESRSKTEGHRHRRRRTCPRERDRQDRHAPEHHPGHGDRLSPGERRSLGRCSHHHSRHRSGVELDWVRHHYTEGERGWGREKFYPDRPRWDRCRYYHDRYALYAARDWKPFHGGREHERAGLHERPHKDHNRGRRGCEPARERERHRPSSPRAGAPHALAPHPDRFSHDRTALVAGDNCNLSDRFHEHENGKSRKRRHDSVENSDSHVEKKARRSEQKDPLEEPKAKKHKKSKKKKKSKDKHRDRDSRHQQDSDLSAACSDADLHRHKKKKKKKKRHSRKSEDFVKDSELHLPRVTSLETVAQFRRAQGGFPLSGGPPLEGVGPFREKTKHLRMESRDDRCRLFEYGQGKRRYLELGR
How it was run: (§1)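 Triplicate samples of HEK293T lysate, 495 µg each, received fragment at 200 µM or vehicle for 3 h, followed by Biotin-Ahx-Ub-VS (0.5 µM final) for 1 h. After NeutrAvidin enrichment of labelled DUBs and LysC/trypsin digestion, peptides were run by diaPASEF LC-MS/MS. The values are average log2 fragment/vehicle ratios from global-median-normalised Spectronaut label-free quantities, tested by unpaired t-test on proteins having ≥2 unique peptides.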

USP46 = USP46 (UniProt P62068)
Sequence of USP46 (P62068 whole entry): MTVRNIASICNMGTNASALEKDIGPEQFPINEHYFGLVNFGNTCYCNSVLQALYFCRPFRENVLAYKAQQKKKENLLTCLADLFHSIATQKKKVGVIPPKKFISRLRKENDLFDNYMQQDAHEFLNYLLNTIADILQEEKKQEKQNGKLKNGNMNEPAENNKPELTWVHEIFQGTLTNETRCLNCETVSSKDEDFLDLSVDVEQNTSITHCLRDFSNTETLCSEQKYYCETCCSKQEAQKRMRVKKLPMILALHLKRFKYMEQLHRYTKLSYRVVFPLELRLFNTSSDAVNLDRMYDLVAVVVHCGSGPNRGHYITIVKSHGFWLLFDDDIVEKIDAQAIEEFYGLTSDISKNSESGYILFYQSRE
How it was run: as §1

USP47 = target: T2, USP47 (UniProt Q96K76)
T2 sequence (whole entry): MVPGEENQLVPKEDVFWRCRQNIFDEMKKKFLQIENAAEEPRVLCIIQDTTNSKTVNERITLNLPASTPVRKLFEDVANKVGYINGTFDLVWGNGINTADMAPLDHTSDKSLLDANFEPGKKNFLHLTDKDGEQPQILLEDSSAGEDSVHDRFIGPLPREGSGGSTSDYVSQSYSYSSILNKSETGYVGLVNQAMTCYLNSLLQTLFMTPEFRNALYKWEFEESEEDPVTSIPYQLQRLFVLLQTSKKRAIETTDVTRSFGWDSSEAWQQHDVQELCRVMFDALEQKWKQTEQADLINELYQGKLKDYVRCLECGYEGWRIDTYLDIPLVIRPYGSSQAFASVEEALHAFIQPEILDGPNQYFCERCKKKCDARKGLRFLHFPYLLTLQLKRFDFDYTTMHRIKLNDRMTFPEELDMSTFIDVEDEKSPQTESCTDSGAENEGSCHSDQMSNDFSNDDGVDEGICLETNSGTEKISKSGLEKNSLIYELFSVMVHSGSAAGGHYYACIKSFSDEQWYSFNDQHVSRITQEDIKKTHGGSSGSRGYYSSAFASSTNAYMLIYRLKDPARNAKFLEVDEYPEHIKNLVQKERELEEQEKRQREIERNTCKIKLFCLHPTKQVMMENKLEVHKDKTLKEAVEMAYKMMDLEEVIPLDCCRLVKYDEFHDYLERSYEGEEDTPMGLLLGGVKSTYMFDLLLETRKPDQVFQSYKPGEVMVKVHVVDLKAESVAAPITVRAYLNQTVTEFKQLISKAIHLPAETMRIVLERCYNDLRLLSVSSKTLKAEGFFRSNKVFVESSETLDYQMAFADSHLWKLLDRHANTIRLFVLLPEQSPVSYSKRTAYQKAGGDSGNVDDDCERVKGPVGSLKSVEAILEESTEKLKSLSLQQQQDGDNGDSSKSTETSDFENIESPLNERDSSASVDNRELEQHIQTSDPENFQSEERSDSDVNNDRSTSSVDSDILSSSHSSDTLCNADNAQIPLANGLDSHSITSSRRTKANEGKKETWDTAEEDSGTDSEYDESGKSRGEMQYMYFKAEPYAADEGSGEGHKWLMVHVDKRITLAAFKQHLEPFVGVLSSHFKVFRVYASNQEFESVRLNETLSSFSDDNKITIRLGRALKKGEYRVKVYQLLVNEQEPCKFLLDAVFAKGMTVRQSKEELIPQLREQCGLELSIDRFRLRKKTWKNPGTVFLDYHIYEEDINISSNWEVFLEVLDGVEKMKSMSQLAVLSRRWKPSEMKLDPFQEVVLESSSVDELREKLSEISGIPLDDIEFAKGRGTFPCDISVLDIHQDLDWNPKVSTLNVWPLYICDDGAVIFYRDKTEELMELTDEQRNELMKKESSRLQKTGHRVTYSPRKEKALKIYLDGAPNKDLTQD
How it was run: as §1

USP48 = target: T3, USP48 (UniProt Q86UV5)
T3 sequence (whole entry): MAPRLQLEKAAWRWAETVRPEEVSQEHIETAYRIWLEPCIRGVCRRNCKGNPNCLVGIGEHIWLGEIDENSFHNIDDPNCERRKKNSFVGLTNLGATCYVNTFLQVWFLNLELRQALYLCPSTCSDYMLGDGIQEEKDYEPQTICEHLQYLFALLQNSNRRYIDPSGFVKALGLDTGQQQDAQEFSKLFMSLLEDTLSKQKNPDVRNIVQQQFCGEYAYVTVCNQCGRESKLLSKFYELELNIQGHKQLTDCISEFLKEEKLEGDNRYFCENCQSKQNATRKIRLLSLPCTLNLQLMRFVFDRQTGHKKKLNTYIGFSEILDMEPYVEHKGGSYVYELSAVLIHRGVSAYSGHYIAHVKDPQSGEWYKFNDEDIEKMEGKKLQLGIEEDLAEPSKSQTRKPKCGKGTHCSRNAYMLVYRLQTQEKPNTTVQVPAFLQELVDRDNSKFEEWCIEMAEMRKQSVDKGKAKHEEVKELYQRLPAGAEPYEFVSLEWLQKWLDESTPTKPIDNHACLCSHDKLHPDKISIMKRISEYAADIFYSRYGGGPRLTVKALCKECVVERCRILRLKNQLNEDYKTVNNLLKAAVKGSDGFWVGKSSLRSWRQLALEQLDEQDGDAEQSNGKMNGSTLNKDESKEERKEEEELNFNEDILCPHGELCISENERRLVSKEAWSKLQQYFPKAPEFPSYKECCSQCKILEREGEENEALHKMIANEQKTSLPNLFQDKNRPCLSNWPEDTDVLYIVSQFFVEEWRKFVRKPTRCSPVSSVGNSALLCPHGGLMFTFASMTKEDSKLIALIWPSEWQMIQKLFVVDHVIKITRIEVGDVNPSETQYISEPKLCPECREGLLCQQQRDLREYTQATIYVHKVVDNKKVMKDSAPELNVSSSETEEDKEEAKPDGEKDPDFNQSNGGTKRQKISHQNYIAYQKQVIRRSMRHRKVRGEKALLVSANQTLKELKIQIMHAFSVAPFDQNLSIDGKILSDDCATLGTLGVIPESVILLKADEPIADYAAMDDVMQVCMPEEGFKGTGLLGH
How it was run: as §1

USP5 = target: T4, USP5 (UniProt P45974)
T4 sequence (whole entry): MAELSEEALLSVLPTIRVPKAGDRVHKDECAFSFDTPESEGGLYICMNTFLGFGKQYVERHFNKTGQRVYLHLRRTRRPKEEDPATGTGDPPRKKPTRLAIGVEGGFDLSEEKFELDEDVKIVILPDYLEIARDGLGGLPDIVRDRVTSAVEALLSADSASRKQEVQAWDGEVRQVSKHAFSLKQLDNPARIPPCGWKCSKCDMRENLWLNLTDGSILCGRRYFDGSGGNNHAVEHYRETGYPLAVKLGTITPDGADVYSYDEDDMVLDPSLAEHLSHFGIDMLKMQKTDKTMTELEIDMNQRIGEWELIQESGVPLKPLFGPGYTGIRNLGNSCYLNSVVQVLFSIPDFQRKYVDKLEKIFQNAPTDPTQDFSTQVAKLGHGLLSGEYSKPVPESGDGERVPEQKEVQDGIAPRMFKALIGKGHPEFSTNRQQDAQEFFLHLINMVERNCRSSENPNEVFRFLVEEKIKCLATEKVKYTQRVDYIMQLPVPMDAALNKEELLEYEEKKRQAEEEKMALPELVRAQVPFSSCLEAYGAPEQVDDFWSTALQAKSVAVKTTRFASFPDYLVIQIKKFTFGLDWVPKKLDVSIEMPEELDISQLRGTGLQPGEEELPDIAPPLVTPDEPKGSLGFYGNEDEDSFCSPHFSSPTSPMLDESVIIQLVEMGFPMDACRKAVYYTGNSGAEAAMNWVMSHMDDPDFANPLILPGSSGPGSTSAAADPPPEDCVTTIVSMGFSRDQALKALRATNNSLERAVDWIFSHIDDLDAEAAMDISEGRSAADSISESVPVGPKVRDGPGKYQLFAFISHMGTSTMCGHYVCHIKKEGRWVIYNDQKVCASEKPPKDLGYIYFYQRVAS
How it was run: as §1

USP54 = USP54 (UniProt Q70EL1)
How it was run: as §1

USP7 = USP7 (UniProt Q93009)
Sequence of USP7 (Q93009 whole entry, looked up): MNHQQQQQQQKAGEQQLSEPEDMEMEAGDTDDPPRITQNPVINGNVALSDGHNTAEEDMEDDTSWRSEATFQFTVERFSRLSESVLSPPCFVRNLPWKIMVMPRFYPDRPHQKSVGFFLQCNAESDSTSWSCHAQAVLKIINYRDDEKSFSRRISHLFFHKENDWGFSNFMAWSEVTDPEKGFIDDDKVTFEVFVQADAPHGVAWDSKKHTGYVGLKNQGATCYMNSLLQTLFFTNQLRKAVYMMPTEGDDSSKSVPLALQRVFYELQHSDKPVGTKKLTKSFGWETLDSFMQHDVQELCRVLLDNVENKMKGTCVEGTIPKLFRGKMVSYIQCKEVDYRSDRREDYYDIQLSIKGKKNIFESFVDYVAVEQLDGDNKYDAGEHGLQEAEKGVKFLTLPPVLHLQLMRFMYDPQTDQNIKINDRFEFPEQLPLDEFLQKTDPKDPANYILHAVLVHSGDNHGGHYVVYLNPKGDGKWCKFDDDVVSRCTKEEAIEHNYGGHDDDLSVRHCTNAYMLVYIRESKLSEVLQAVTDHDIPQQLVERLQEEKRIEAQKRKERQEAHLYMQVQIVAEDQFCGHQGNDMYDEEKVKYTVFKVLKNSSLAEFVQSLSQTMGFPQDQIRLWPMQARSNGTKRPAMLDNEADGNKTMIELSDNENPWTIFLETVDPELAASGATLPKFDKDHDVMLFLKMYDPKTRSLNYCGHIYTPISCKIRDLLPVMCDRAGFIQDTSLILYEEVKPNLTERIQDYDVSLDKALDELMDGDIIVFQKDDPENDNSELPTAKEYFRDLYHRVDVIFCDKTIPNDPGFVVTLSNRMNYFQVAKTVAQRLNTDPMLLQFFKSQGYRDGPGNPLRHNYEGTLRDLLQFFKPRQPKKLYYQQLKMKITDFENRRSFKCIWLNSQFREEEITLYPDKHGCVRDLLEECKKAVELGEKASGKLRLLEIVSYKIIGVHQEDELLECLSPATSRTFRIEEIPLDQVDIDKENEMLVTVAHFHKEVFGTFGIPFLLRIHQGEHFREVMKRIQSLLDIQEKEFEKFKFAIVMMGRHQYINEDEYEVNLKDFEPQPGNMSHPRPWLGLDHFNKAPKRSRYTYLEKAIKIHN
How it was run: as §1

USP8 = target: T5, USP8 (UniProt P40818)
T5 sequence (whole entry): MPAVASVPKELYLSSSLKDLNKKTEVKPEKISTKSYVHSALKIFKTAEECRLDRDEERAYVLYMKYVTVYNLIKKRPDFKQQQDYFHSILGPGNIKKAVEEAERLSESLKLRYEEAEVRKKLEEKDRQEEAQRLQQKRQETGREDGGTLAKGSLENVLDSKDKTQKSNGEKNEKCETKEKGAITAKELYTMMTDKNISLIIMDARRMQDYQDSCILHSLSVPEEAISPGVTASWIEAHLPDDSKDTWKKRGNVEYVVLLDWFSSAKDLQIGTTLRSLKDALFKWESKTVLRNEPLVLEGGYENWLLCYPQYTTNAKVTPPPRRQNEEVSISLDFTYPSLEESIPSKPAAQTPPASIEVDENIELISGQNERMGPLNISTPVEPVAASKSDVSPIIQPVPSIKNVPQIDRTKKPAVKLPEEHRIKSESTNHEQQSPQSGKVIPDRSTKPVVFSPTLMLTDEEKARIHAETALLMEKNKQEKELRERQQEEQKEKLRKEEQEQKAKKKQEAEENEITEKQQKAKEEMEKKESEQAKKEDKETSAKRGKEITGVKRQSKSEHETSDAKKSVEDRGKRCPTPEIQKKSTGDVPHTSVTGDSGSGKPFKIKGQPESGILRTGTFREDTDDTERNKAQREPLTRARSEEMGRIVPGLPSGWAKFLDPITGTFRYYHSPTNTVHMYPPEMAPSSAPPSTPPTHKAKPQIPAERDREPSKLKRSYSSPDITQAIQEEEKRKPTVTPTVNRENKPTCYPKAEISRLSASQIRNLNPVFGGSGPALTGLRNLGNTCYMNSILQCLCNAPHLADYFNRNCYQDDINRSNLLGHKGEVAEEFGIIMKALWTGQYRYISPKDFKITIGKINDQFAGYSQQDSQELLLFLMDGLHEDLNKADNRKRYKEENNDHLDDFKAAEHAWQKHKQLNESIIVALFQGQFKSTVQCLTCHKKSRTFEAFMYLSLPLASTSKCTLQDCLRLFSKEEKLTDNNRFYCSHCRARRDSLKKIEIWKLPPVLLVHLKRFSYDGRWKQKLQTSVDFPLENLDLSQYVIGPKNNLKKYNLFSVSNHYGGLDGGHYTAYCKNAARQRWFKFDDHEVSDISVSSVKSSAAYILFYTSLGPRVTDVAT
How it was run: as §1

USP9X = USP9X (UniProt Q93008)
Sequence of USP9X (Q93008 whole entry): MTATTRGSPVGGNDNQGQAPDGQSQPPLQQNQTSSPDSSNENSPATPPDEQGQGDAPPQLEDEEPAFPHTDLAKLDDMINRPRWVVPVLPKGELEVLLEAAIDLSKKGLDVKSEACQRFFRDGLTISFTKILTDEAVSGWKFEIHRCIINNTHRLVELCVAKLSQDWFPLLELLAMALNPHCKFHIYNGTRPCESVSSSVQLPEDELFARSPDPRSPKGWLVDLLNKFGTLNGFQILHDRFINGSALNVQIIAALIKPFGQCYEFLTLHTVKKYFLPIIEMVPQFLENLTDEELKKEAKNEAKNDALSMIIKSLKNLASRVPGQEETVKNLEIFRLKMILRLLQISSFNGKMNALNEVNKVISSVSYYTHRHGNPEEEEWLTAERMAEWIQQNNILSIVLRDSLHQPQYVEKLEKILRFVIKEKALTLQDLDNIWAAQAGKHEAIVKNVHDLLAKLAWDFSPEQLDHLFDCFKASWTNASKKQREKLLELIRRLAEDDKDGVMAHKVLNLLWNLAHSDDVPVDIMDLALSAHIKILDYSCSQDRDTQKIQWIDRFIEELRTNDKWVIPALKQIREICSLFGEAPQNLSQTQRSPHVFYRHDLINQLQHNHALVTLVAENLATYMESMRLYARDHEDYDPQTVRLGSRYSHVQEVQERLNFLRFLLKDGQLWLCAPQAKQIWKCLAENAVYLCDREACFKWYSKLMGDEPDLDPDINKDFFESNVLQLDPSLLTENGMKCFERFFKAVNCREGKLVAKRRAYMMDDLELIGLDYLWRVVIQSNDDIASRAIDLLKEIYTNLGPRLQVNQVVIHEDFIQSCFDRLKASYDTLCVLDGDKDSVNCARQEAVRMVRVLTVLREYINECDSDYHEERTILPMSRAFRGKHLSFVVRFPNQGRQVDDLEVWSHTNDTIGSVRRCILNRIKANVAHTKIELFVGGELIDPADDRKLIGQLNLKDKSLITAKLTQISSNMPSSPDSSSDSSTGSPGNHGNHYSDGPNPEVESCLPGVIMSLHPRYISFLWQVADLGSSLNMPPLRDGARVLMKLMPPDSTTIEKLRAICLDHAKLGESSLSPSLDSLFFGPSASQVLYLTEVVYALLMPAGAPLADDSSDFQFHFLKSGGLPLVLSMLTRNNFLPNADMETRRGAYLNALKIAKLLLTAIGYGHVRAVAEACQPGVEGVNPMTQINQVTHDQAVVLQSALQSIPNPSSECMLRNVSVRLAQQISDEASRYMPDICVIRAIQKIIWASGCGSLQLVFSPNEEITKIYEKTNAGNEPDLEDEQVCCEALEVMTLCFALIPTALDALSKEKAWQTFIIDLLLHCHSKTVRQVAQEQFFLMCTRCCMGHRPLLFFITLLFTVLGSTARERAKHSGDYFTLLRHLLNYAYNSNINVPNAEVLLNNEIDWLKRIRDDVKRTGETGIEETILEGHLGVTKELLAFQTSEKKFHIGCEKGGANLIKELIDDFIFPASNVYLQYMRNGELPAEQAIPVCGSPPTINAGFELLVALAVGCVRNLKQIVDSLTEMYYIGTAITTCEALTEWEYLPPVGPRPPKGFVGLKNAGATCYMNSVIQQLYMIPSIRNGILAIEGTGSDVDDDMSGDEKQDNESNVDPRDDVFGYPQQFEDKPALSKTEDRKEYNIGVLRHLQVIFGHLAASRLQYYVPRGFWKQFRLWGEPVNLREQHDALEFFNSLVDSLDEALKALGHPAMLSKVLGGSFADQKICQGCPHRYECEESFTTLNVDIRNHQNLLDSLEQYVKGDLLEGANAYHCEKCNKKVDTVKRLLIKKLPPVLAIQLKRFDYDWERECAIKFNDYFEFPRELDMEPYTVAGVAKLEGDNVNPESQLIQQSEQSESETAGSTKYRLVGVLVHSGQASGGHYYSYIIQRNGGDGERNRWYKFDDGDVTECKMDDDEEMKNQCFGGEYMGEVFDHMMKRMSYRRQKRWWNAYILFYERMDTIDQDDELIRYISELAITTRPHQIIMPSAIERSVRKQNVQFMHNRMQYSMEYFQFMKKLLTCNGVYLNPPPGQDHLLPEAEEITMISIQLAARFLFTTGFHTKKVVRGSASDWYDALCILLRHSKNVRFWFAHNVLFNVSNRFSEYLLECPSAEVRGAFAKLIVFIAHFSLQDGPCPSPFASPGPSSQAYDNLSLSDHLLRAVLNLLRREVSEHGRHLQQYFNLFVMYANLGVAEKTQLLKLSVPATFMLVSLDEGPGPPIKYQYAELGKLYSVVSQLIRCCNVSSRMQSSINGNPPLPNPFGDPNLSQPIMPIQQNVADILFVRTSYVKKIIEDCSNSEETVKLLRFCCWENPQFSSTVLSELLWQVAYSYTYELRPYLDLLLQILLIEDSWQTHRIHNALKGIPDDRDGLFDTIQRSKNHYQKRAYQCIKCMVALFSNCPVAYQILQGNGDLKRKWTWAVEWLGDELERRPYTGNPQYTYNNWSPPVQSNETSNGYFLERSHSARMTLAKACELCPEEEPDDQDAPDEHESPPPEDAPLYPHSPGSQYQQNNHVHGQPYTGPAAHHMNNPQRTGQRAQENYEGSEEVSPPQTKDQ
How it was run: as §1

UniProt O00487 = target: UniProt O00487
Sequence of UniProt O00487 (O00487 whole entry): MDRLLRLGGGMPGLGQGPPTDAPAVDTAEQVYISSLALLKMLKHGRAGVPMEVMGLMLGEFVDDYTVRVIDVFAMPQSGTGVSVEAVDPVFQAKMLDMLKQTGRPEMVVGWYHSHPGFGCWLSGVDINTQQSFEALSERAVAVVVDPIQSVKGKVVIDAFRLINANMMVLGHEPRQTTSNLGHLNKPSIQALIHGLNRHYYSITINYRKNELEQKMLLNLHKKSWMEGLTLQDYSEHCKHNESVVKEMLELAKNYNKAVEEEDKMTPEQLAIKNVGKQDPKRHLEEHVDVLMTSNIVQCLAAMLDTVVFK
How it was run: as §1

Measured: log2 ratio of Biotin-Ahx-Ub-VS probe labelling

O=C(CCl)N1CC2(CCOCC2)C1
inactive: USP42 -0.145 | USP46 0.00462 | USP47 0.0373 | USP48 -0.152 | USP5 0.362 | USP54 0.355 | USP7 -0.055 | USP8 0.147 | USP9X -0.238 | UniProt O00487 -0.0916
